The supplement of paper PMC3616981

Compound: CC(C)c1cccc(C(C)C)c1N1C(=O)c2ccc(O)cc2C1=O
Assay: reporter fold induction vs vehicle; higher = higher reporter activity
Method: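 Attagene multiplexed transcription-factor reporter assay (48 cis response elements and 25 trans nuclear-receptor constructs) treated with 5HPP-33 at 8 concentrations (0.091–200 µM). The response is fold induction of reporter activity relative to vehicle control. Cell line and time not stated in the paper; tested in ToxCast Phase II for this study.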

| Target | reporter fold induction (0.091 µM) | reporter fold induction (0.274 µM) | reporter fold induction (0.823 µM) | reporter fold induction (2.469 µM) | reporter fold induction (7.407 µM) | reporter fold induction (22.22 µM) | reporter fold induction (66.67 µM) | reporter fold induction (200 µM) |
| --- | --- | --- | --- | --- | --- | --- | --- | --- |
| Ahr_CIS | 0.965 | 0.977 | 0.949 | 1.01 | 1.06 | 1 | 2.27 | 1.09 |
| HNF4a_TRANS | 1.1 | 1.42 | 0.883 | 1.11 | 1.1 | 1.07 | 0.715 | 0.473 |
| ERRg_TRANS | 1.02 | 1.11 | 1.14 | 1.02 | 0.941 | 1.07 | 0.845 | 0.391 |
| Myc_CIS | 1.01 | 1.03 | 0.99 | 0.982 | 1.09 | 1.04 | 1.05 | 2.33 |
| STAT3_CIS | 1.05 | 1 | 0.995 | 0.975 | 0.977 | 1.15 | 1.02 | 0.913 |
